# Assay results: PubChem BioAssay AID1211 (NMMLSC, 2008)
# Unmarked numbers belong to inactive results. Calls of active or inactive are those of the source. The rule behind the calls is not given here.
# Target: Estrogen receptor (Homo sapiens) (UniProt P03372)
# Assay: ERalpha ligand binders by competition, primary screen, cell-based, Cos7 ERalpha-GFP, flow cytometry (AID 1211);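 note: 0% = DMSO vehicle wells and 100% = no E2-Alexa633 signal left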
# Conditions: fluorescent ligand competition, at 10 µM, hits give high values
# Estrogen receptor (Homo sapiens), sequence (P03372 whole entry, looked up): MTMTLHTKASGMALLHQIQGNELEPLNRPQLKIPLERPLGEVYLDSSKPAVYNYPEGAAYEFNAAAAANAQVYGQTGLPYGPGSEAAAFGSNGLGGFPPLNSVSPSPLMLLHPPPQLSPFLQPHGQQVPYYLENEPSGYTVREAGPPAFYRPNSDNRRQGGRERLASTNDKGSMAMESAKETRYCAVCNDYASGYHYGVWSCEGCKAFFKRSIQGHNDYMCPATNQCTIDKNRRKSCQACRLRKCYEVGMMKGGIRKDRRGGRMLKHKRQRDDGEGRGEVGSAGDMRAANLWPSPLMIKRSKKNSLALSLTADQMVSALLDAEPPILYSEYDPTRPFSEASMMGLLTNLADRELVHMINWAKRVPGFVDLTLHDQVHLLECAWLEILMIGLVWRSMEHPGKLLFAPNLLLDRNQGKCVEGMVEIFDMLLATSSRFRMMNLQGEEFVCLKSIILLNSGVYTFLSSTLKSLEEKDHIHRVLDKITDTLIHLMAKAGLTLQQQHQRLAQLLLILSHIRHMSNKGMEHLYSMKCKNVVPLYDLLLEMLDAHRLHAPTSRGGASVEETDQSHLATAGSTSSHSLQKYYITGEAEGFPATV
row,SMILES,inhibition of ligand binding
1,CC(=O)OC1CC(C)(C)N(OC(=O)c2ccc(N)cc2)C(C)(C)C1,6%
2,Cc1ccc(N=Cc2c(O)n(-c3ccc4c(c3)OCO4)c(=O)c3ccccc23)cc1,49%
3,COc1cc(OC)cc(C(=O)NC2CCN(C(=O)N3c4ccccc4Sc4ccccc43)CC2)c1,6%
4,Oc1ccc(-c2nc(-c3ccc(O)c(O)c3)cs2)cc1,68% (active)
5,O=C(Cc1cccs1)Nc1nnc(Cc2ccccc2)s1,33%
6,O=C(Cc1cccs1)Nc1ccc(S(=O)(=O)Nc2ncccn2)cc1,15% (active)
7,O=C(c1cc2sccc2n1Cc1ccccc1)N1CCc2ccccc21,45%
8,CC(C)(C)c1nnc2sc(SC/C(O)=C(\C#N)c3nc4ccccc4[nH]3)nn2c1=O,20%
9,Cc1c2cc(O)c(=O)cc-2oc2cc(O)c(O)cc12,31%
10,CN1C(=O)CSc2ccc(NC(=O)N3CCC(N4CCCCC4)CC3)cc21,57%
11,Oc1cccc(-c2nc3ccc4ccccc4c3c3c2CCC3)c1,33%
12,O=C(c1cccs1)N1N=C(c2ccc(O)cc2)CC1c1ccccc1 (centres undefined),58%
13,Cc1occc1C(=O)NCc1cccc(CNC(=O)c2ccoc2C)c1,39%
14,COc1ccccc1N1CCN(C(=O)c2cc3c(s2)CCC3)CC1,41%
15,Nc1ccc(-c2cc(-c3ccc(N)cc3)nc(-c3ccccc3)n2)cc1,51%
16,CC1(C)Cc2c(sc3c4nnnn4c4nnnn4c23)CO1,12%
17,COc1ccc(Cl)cc1NC(=O)c1ocnc1C,21%
18,COc1ccc2nc3oc(C(=O)N4CCN(c5cccc(C(F)(F)F)c5)CC4)cc3cc2c1,45%
19,CCSc1nnc(NC(=O)C2Cc3ccccc3CN2C(=O)c2ccco2)s1 (centres undefined),26%
20,O=C(OCC(=O)N1CCN(C(=O)c2ccco2)CC1)c1cc(-c2ccco2)nc2ccccc12,34% (active)

row,SMILES,inhibition of ligand binding
1,CC(Cc1ccc(O)c(O)c1)C(C)Cc1ccc(O)c(O)c1 (centres undefined),47%
2,CCOC(=O)C1CCCN(C(=O)c2ccc(CS(=O)(=O)c3ccc(C)cc3)o2)C1 (centres undefined),30%
3,COCCNC(=O)c1c(N)n(/N=C/c2cccs2)c2nc3ccccc3nc12,41%
4,CCC1(C)NC(=O)N(CC(=O)Nc2sc3c(c2C(N)=O)CCC3)C1=O (centres undefined),15%
5,Cc1ccc2occ(C3NC(C(=O)O)CS3)c(=O)c2c1 (centres undefined),39%
6,O=c1cc(CSc2nnc(-c3cccs3)n2Cc2ccccc2)nc2sc3ccccc3n12,49%
7,Cc1cc(C)nc(NC(=O)CSc2nn(C)c(=S)s2)n1,23%
8,C/C=C/COC(=O)c1[nH]c2c(c1C)C(=O)CC(c1ccco1)C2 (centres undefined),29%
9,Cc1ccc(/C=c2\sc3nc(-c4ccco4)nn3c2=O)o1,37%
10,Cc1ccc(C)n1-c1sccc1C(=O)O,36%
11,COc1cccc2c1NC(C(=O)O)C1CC=CC21 (centres undefined),38%
12,Cc1ccc(N=Cc2ccc(O)cc2O)cc1F,29%
13,COc1ccc(OC)c(NC(=O)c2cc(-c3ccc(C)cc3O)n[nH]2)c1,40%
14,CCn1c(SCC(=O)Nc2ccc3c(c2)oc2ccccc23)nnc1-c1ccc(N)cc1,44%
15,Nc1ccc2nc(CN3CCOCC3)[nH]c2c1,42%
16,O=C(Nc1ccc2c(c1)nc1n2CCSC1)c1ccco1,20%
17,COc1ccc(-c2nc(C(N)=O)c3[nH]c(=O)n(-c4cccc(Cl)c4)c3n2)cc1OC,0%
18,O=C(O)c1ccc(NS(=O)(=O)c2ccc3c(c2)C2C=CCC2C(c2ccccc2F)N3)cc1 (centres undefined),62%
19,Cc1cc(=O)oc2c(CN3CCC(C)CC3)c(O)c(Cl)cc12,10%
